Compound activity deposited in PubChem by National Center for Advancing Translational Sciences (NCATS).
The list is not random: actives were taken first. Their share in the collection is about 21%.
RORgamma inh: blocks mouse ROR gamma transcriptional activity. AID 2551. hit rate 5.4% among 310,000. Potency, µM (highest dose often 53.6 µM), for inactives: at the top dose activity change, negative = inhibition, usual class: inhibitors. Drosophila S2 Gal4-RORgamma UAS-luciferase reporter, 20 h. P51450; further: potency means the concentration at half of the fitted maximal effect; nearly all actives have a fitted effect of over 60% in size
Target sequence (P51450 whole entry, looked up, the tested form may be a part): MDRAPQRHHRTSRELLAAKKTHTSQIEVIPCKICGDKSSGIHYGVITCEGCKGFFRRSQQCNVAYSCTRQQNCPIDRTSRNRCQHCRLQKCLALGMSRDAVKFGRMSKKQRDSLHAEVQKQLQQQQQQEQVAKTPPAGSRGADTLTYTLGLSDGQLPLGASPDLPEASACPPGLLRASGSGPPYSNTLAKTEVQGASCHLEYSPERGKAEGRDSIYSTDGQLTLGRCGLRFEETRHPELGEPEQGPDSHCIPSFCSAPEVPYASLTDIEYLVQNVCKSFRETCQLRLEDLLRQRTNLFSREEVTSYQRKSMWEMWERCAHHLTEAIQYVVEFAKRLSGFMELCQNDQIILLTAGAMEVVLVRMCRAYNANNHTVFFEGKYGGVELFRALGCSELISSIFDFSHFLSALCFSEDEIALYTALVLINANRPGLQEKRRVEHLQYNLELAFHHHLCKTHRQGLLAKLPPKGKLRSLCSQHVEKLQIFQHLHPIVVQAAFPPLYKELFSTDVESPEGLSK
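Stably transfected Drosophila Schneider cells are the test system, with ROR gamma fused to Gal4 and luciferase under UAS control; luminescence is read after 20 hr of 700 uM copper sulfate induction at ambient temperature.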
DT40 TDP1 CPT: DT40-hTDP1 cell growth loss with CPT | hit rate 12% among 420,000 | chicken DT40 Tdp1-/-;hTDP1 cells + 20 nM CPT, ATP luminescence, 48 h | Potency, µM (top dose mostly 46.2 µM), without a hit: at the highest dose activity change, negative = growth inhibition, actives largely listed as inhibitors | AID 686979; further: potency means the concentration at half of the fitted maximal effect; nearly all actives have a fitted effect of over 55% in size
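Cell growth measured by CellTiter-Glo luminescence after a minimum 48 h, 37 C compound exposure with 20 nM CPT in Tdp1-knockout DT40 cells stably expressing hTDP1, seeded 400/well; qHTS titration format.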
DT40 TDP1 no CPT: qHTS for Inhibitors of human tyrosyl-DNA phosphodiesterase 1 (TDP1): qHTS in cells in absence of CPT. DT40 Tdp1-/- hTDP1 cells, no CPT, ATP luminescence, 48 h. Potency, µM (series often up to 46.2 µM), inactives show at the top dose activity change, negative = growth inhibition, usual class: inhibitors. hit rate 15% among 420,000; further: potency means the concentration at half of the fitted maximal effect; nearly all actives have a fitted effect of over 55% in size
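Chicken DT40 Tdp1-/- cells complemented with human TDP1, screened without camptothecin (DMSO vehicle only), 400 cells/well. Compounds pin-transferred, cells incubated at 37 °C for at least 48 hr. Growth read as ATP-dependent luminescence (CellTiter-Glo, 30 min at RT).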
ELG1 repair inh: inhibitors of ELG1-dependent DNA repair in HEK293T cells. Potency, µM (series often up to 46.1 µM), for inactives: top-dose activity change, negative = inhibition, actives largely listed as inhibitors. HEK293T ELG1-luciferase reporter, luminescence, 16 h; DNA damage induced by 5-fluorouridine. hit rate 2.3% among 330,000; further: potency means the concentration at half of the fitted maximal effect; nearly all actives have a fitted effect of over 55% in size
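DMSO vehicle served as the neutral condition. Each well held 2,000 cells given 5-fluorouridine plus compound; after 16 hr at 37 °C/5% CO2, ONE-Glo was added and luciferase measured 30 min later.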
IL1B secr inh: inflammasome signaling inhibition, IL-1 beta readout. THP-1 LPS/ATP IL-1B secretion, AlphaLISA, 16 h; stronger effect = lower value. activity change, % at 57.5 µM. hit rate 4.7% among 360,000. AID 743279; in the data active means activity change below about -50%; inconclusive means mostly about -30% to -49%
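THP-1 cells pretreated 1 hr with compounds (up to 57.5 uM final), then stimulated with LPS (250 ng/mL final) plus ATP (1.25 mM final); secreted IL-1B measured by AlphaLISA after 16 hr, decreased signal indicating inhibition.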
Gal4-VP16 FLuc: inhibits Gal4-VP16 luciferase reporter, ROR gamma counter-screen; hit rate 3.5% among 310,000; Drosophila S2 Gal4-VP16 UAS-luciferase, luminescence, 20 h; Potency, µM (doses to about 53.6 µM), for the others: at the highest dose activity, negative = inhibition, usual class: inhibitors;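 further: Gal4-VP16 expression switched on by copper sulfate through the metallothionein promoter; potency means the concentration at half of the fitted maximal effect; nearly all actives have a fitted effect of over 50% in size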
An asterisk follows results filed as active; u = inconclusive; x = not tested or not shown; [ ] = remark or other dose. Unless noted, the call rests on the fitted dose curve; in most records, active means well fitted curve in the direction sought with a large enough effect; inconclusive means small, poorly fitted or top-dose-only effect, or another doubt; inactive means no such curve, though single readings can be large; an effect the other way counts as inactive or inconclusive. On the % scale 0 is the no-effect control and ±100 the full control effect.

SMILES | RORgamma inh | DT40 TDP1 CPT | DT40 TDP1 no CPT | ELG1 repair inh | IL1B secr inh | Gal4-VP16 FLuc
CCCCn1c(SCC(=O)NCc2ccco2)nc2ccccc2c1=O | u | u | -22.8% | -3.5% | -8.6 | -0.7%
CCOC(=O)c1c(NC(=O)COC(=O)c2ccc(O)cc2)sc(C(=O)NC)c1C | x | 18.4µM* | 20.6µM* | x | 13.5 | x
c1ccc(-c2nc(N3CCCC3)nc3ccccc23)cc1 | -8.0% | -29.7% | u | 2.3% | 18.8 | -15.3%
O=C(NC1CCCC1)C(c1ccccn1)N(C(=O)c1csnn1)c1ccccc1Cl (configuration not stated) | -10.2% | 2.4% | 2.5% | 7.5% | 20.5 | 1.8%
COc1ccc(-n2c(=O)c(C)nc3cnc(N(C)C)nc32)cc1 | 12.4% | -15.5% | -29.9% | x | x | -4.1%
C=CCn1c(N)c(C(=O)Nc2cccc(C)c2)c2nc3ccccc3nc21 | -27.3% | -23.8% | -14.7% | -1.2% | -60.8* | 0.5%
COc1ccc(C(=O)O)cc1S(=O)(=O)NCCN(C)C | 3.9% | 1.7% | 21.1% | 5.2% | 2.2 | -0.4%
CCc1cc2c(=O)n(Cc3ccco3)c(SCC(=O)N3CCCc4ccccc43)nc2s1 | 7.6% | 25.9µM* | u | u | -27.5 | -10.0%
COc1cc(S(C)=O)ccc1-c1nc2ncccc2[nH]1 (configuration not stated) | -8.6% | 23.2% | 0.8% | 22.6% | 10.1 | 1.2%
Cc1c(C(=O)N2CCN(c3ccc([N+](=O)[O-])cc3)CC2)oc2ccccc12 | x | u | 16.4µM* | 11.2µM* | -18.5 | x
CCOC(=O)C1=CN(CC)S(=O)(=O)NC1CCc1ccccc1 (configuration not stated) | x | -14.0% | -29.7% | u | -8.0 | x
Cc1cc(=O)n2[nH]c(N)c(N=Nc3ccccc3F)c2n1 | 10µM* | u | 16.4µM* | -7.2% | 9.8 | 10.6%
Cc1ccc(SSc2cc(C)ccc2N)c(N)c1 | x | 7.31µM* | 8.2µM* | u | -108.0* | x
Cc1ccc(CCNC(=O)c2ccc(CSc3nc4ccncc4n3Cc3ccc(F)cc3)cc2)cc1 | x | 16.4µM* | 16.4µM* | x | x | x
O=C(Cc1ccccc1Cl)Nc1nc2ccccc2[nH]1 | 7.08µM* | -2.7% | u | u | 32.0 | u
O=C(C[N+]12CN3CN(CN(C3)C1)C2)c1ccc(O)c(O)c1 | x | 10µM* | u | x | x | x
COc1ccc(N2COC3c4cccc5cccc(c45)C32)cc1 (configuration not stated) | -32.3% | 5.8µM* | 8.2µM* | 0.3% | -10.1 | 4.6%
CCOC(=O)c1c(-c2ccccc2)csc1NC(=O)c1cc(-c2ccc(C)c(F)c2)on1 | x | 4.1% | -4.1% | x | x | x
C[C@H]1[C@@H](OC(=O)CCC(=O)O)OC2OC3(C)CC[C@H]4[C@H](C)CC[C@@H]1[C@@]24OO3 (some centres not stated) | -16.6% | x | x | x | x | -3.2%
O=C(NC1CCCC1)c1cnn2c(C(F)(F)F)cc(-c3ccco3)nc12 | 13.9% | -29.3% | u | -15.2% | -6.5 | u
O=C(NCc1ccccn1)Nc1cccc(F)c1 | 24.0% | 3.5% | -3.3% | u | -25.1 | u
O=C(NCCN1CCOCC1)c1ccc(Cl)c(Cl)c1 | -31.5% | 23.6% | 4.4% | 14.2% | 6.0 | -0.5%
O=C(Nc1ccncc1)c1ccc(Cl)c(S(=O)(=O)N2CCCC2)c1 | x | u | 25.9µM* | -15.3% | 51.5 | x
CCC(C)NCCOCCOc1ccc(Cl)cc1Br (configuration not stated) | -22.1% | u | u | 3.1% | -79.9* | -16.3%
CCc1nc2c(OCc3ccc(F)c(F)c3)cccn2c1N(C)C(=O)C(C)C | x | 1.8% | u | x | 23.8 | x
SMILES | RORgamma inh | DT40 TDP1 CPT | DT40 TDP1 no CPT | ELG1 repair inh | IL1B secr inh | Gal4-VP16 FLuc
CC(NC(=O)CCl)c1ccccc1Br (configuration not stated) | 19.6% | u | 14.6µM* | u | -96.3* | -3.6%
CCc1ccc(NC(=O)Nc2cccs2)cc1 | -16.0% | 20.6µM* | 14.6µM* | u | -18.8 | -12.0%
CCN(CC(=O)Nc1ccc2c(c1)OCCO2)C(=O)/C=C/c1cccc(OC)c1OC | x | -5.4% | -0.9% | u | -3.2 | x
Cc1cc(C)c(NC(=O)CCn2c(=O)c3cccn3c3cccnc32)c(C)c1 | x | u | -25.8% | x | x | x
COc1cc(NC(=O)CCS(=O)(=O)c2nc(-c3cccs3)cc(C(F)(F)F)n2)cc(OC)c1OC | x | 4.11µM* | 6.51µM* | x | x | x
CC1=C(C(=O)O)CC(S(=O)(=O)O)C1(C)C (configuration not stated) | x | 5.7% | -3.5% | x | 2.9 | x
CCN1C(=NCCc2c[nH]c3ccccc23)N[C@@H](c2ccccc2)[C@H](C(=O)OC)[C@H]1C | -13.3% | 9.2µM* | 18.4µM* | -21.2% | 13.9 | 0.4%
CNc1nc(=S)[nH]c2ccccc12 | -46.5% | 9.0% | 0.8% | -0.9% | 3.3 | -3.4%
CCOC(=O)N1CCC(N(CCOC)C(=O)Nc2ccc(Cl)cc2)CC1 | 33.0% | u | 14.6µM* | u | 0.0 | -7.4%
CCC(C)[C@H](NC(=O)C1CC(=O)N(c2ccc(OC)cc2)C1)C(=O)N1CCCCC1 (some centres not stated) | -6.0% | 5.8% | 17.1% | 3.0% | 3.8 | -1.1%
Cc1ccc(OCC(=O)NCc2ccco2)cc1C | u | -14.8% | -13.4% | 24.1% | -5.0 | -21.6%
O=C(NCc1ccccc1)C(c1ccc(-c2ccccc2)cc1)n1c(=O)c(-c2cc3ccccc3[nH]2)nc2ccccc21 (configuration not stated) | x | u | 14.6µM* | x | 43.8 | x
CCOC(=O)C1CCN(C2=NC(=O)/C(=C/c3ccc(OC)c(OC)c3)S2)CC1 | -16.0% | -13.7% | u | -4.6% | -18.4 | -9.5%
CCN(C[C@H]1N[C@@](Cc2ccccc2)(C(=O)OC)[C@H]2C(=O)N(Cc3ccccc3)C(=O)[C@@H]12)C(=O)Nc1ccc(F)cc1 | x | u | 16.4µM* | -8.6% | u | x
